RORgamma inh: qHTS for inhibitors of ROR gamma transcriptional activity; Nuclear receptor ROR-gamma (Mus musculus), P51450; Drosophila S2 Gal4-RORgamma UAS-luciferase reporter, 20 h; Potency, µM (titrated, usually from 53.6 µM), without a hit: at the top dose activity change, negative = inhibition, usual class: inhibitors; hit rate 5.4% among 310,000; further: potency means the concentration at half of the fitted maximal effect; nearly all actives have a fitted effect of over 60% in size
Target sequence (P51450 whole entry, looked up, the tested form may be a part): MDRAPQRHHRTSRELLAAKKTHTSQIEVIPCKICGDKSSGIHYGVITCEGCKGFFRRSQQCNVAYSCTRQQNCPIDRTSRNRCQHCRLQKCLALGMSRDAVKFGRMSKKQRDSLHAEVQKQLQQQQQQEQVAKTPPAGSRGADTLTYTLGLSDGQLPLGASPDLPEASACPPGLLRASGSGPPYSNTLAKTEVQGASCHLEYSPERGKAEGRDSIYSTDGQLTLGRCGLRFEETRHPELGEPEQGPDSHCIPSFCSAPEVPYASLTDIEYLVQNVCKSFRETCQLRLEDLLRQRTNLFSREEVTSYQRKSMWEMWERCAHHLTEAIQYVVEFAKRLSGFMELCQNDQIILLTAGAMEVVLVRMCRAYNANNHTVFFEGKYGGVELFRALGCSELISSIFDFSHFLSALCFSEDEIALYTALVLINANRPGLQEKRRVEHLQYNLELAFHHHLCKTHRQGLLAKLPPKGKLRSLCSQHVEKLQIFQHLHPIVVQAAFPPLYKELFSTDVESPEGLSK
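Read-out: Photinus luciferase luminescence; inhibitors lower reporter signal. Insect Schneider cells with Gal4-ROR gamma fusion under metallothionein promoter, UAS reporter; 700 uM final copper sulfate induction, 20 hr, ambient temperature.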
IL1B secr inh: qHTS for Inhibitors of Inflammasome Signaling: IL-1-beta AlphaLISA Primary Screen. AID 743279, 2014. THP-1 LPS/ATP IL-1B secretion, AlphaLISA, 16 h; active compounds read low. hit rate 4.7% among 360,000. activity change, % at 57.5 µM; in the data active means activity change below about -50%; inconclusive means mostly about -30% to -49%
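THP-1 cells pretreated 1 hr with compounds (up to 57.5 uM final), then stimulated with LPS (250 ng/mL final) plus ATP (1.25 mM final); secreted IL-1B measured by AlphaLISA after 16 hr, decreased signal indicating inhibition.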
TDP1 cell noCPT: qHTS for Inhibitors of human tyrosyl-DNA phosphodiesterase 1 (TDP1): qHTS in cells in absence of CPT | DT40 Tdp1-/- hTDP1 cells, no CPT, ATP luminescence, 48 h | Potency, µM (series often up to 46.2 µM), inactives show top-dose activity change, negative = growth inhibition, usual class: inhibitors | hit rate 15% among 420,000 | AID 686978, 2013; further: potency means the concentration at half of the fitted maximal effect; nearly all actives have a fitted effect of over 55% in size
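No-CPT arm: Tdp1-/-;hTDP1 DT40 cells (400/well) plus compounds, incubated ≥48 hr at 37 °C. Readout CellTiter-Glo luminescence.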
LDHA inh: qHTS assay for inhibitors of human lactate dehydrogenase | purified LDHA, NADH/diaphorase-resazurin fluorescence; active compounds read low | activity change, % (values are at about 110 or 230 µM) | hit rate 0.15% among 480,000 | AID 1347041, 2019; in the data active means activity change below about -30%; inconclusive means mostly about -25% to -30%;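 further: plate controls were DMSO wells for no effect and wells without enzyme for full effect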
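LDH5 2 nM; NADH 0.06 mM, pyruvate 0.2 mM; 200 mM Tris pH 7.4, EDTA, Tween-20; 5 min RT. Detection: diaphorase 0.133 mg/mL + resazurin 37 µM, fluorescence ex540/em590 at 0 and 20 min; normalized to enzyme-free and DMSO wells.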
DT40 TDP1 CPT: qHTS for Inhibitors of human tyrosyl-DNA phosphodiesterase 1 (TDP1): qHTS in cells in presence of CPT; Potency, µM (highest dose often 46.2 µM), for the others: top-dose activity change, negative = growth inhibition, hits mostly inhibitors; hit rate 12% among 420,000; chicken DT40 Tdp1-/-;hTDP1 cells + 20 nM CPT, ATP luminescence, 48 h; further: potency means the concentration at half of the fitted maximal effect; nearly all actives have a fitted effect of over 55% in size
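Cell growth measured by CellTiter-Glo luminescence after a minimum 48 h, 37 C compound exposure with 20 nM CPT in Tdp1-knockout DT40 cells stably expressing hTDP1, seeded 400/well; qHTS titration format.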
VP16 counter: VP16 counterscreen qHTS for inhibitors of ROR gamma transcriptional activity. Drosophila S2 Gal4-VP16 UAS-luciferase, luminescence, 20 h. Potency, µM (titrated, usually from 53.6 µM), without a hit: at the top dose activity, negative = inhibition, actives largely listed as inhibitors. hit rate 3.5% among 310,000;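 further: Gal4-VP16 expression switched on by copper sulfate through the metallothionein promoter; potency means the concentration at half of the fitted maximal effect; nearly all actives have a fitted effect of over 50% in size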
Starred values were filed as active, the others as inactive; ? = inconclusive; . = no result shown; ! = not confirmed by another sample; [ ] = dose if it differs, or a comment. This is a sample that favours compounds with a hit; in the whole collection about 18% have one here. Unless noted, the call rests on the fitted dose curve; in most records, active means well fitted curve in the direction sought with a large enough effect; inconclusive means small, poorly fitted or top-dose-only effect, or another doubt; inactive means no such curve, though single readings can be large; an effect the other way counts as inactive or inconclusive. Unless noted, on the % scale 0 is the no-effect control and ±100 the full control effect.

SMILES | RORgamma inh | IL1B secr inh | TDP1 cell noCPT | LDHA inh | DT40 TDP1 CPT | VP16 counter
CCCc1nnc(SCC(=O)Nc2ccccc2Cl)n1-n1cccc1 | . | . | . | 12 | . | .
COc1ccc(-n2nnnc2C(CCSC)N2CCN(C/C=C/c3ccccc3)CC2)cc1 (configuration not stated) | . | ? | ? | -3 | ? | .
CCOC(=O)C1(CCOc2ccccc2)CCN(Cc2cc(OC)ccc2OC)CC1 | 1% | -7 | 15µM* | 4 | ? | -1%
Cc1ccc(C)c(NC(=S)NNC(=O)c2csc3c2CCCC3)c1 | ? | -17 | -22% | 1 | -24% | -26%
CCCCn1c(CCC(=O)Nc2ccccc2C)nc2c1c(=O)[nH]c(=O)n2CCC | . | . | . | -5 | . | .
C=CCC[C@H](Cc1ccc(F)cc1)C(=O)OC[C@@H](NC(=O)[C@H](CC=C)CC(=O)NCCO)c1ccccc1 | . | -13 | ? | -5 | 21µM* | .
COc1ccccc1/C=C/C1(C(=O)NC2CCCC2)CC(=O)N1c1ccc(F)cc1 (configuration not stated) | -13% | -89* | ? | 2 | 18µM* | 6%
O=C(O)C1(c2ccc(Cl)cc2)CCOCC1 | . | . | . | -10 | . | .
N#CC(=C=[N-])c1nc2ccccc2nc1-[n+]1cccc(NC(=O)c2ccccc2)c1 | 5µM*! | -24 | -20% | -2 | -26% | ?
C=CCN(c1ccccc1)S(=O)(=O)c1cccc(C(=O)N2CCCC2)c1 | . | 7 | 18µM* | 0 | 16µM* | .
Cc1cccc2cc(CN(Cc3cccs3)C3(c4nnnn4C4CCCC4)CCCC3)c(=O)[nH]c12 | 8% | 4 | 21µM* | -1 | ? | -1%
Nc1nccnc1C(=O)NCc1ccc(C(F)(F)F)cc1 | . | . | . | 10 | . | .
C=CCC[C@H](Cc1ccc(F)cc1)C(=O)OC[C@@H](Cc1c[nH]c2ccccc12)NC(=O)[C@@H](CC=C)CC(=O)N[C@H](CO)Cc1ccccc1 | . | -22 | 15µM* | 0 | 18µM* | .
CC(C)CCN1CCN(c2nc3c(c(=O)[nH]c(=O)n3C)n2Cc2ccc(Cl)c(Cl)c2)CC1 | . | . | . | -1 | . | .
CC1CCCN(C(=O)CSc2nnc(-c3c[nH]c4ccccc34)o2)C1 (configuration not stated) | -2% | -4 | ? | -3 | ? | 2%
CCOC(=O)C/C(N)=N/NC(=O)c1ccc(Cl)cc1Cl | 7.9µM* | 22 | -16% | -2 | 11% | ?
Cc1ccc(-c2cnc(SCC(=O)Nc3ccc(F)c(F)c3)o2)cc1C | . | . | . | 0 | . | .
O=C(NC(=S)NCCN1CCOCC1)c1ccc(Cl)cc1Cl | 4µM* | -1 | -4% | -6 | 2% | ?
O=C(Cn1c2[n+](c3ccc(C(F)(F)F)cc31)CCCCC2)c1ccc2c(c1)OCCO2 | 14% | -11 | 21µM* | 0 | ? | 11%
CN(C(=O)COC(=O)/C=C/c1ccc2ccccc2n1)C1CCS(=O)(=O)C1 (configuration not stated) | -9% | -106* | ? | 1 | ? | 4%
Cc1ccc(S(=O)(=O)/N=C(/NC(=S)Nc2ccccc2)c2ccccc2)cc1 | -34% | 15 | 2% | -3 | -14% | 3%
Cc1cccc(NC2=Nc3ccccc3N3C2=Nc2c(c(C)nn2-c2ccccc2)C3c2ccc(O)c(O)c2)c1 (configuration not stated) | -11% | -15 | ? | -12 | ? | -21%
CCCCOc1ccc(Cc2cnc(N)nc2N)cc1 | 18% | -55* | ? | -3 | -24% | -8%
COc1ccc(CCn2c(SCCN3CCCCC3)nc3ccccc3c2=O)cc1OC | -43% | -28 | 16µM* | 2 | ? | 4%
CN(C)C(=O)CCSc1ccc(F)cc1 | . | . | . | 2 | . | .
SMILES | RORgamma inh | IL1B secr inh | TDP1 cell noCPT | LDHA inh | DT40 TDP1 CPT | VP16 counter
O=C(NCCCN1CCOCC1)c1cc(-c2ccc(F)cc2)nc2ccccc12 | . | -27 | -26% | -3 | ? | .
CN(Cc1cccc(Cl)c1Cl)C(=O)c1cccc(S(=O)(=O)N2CCN(Cc3ccccc3)CC2)c1 | . | -11 | 16µM* | 2 | ? | .
O=C(NCC1CCCO1)c1cc(S(=O)(=O)N2CCCCC2)ccc1Cl (configuration not stated) | . | 19 | 5% | -7 | 24% | .
CCC(C)(C)n1nnnc1C(c1cc2cc(OC)c(OC)cc2[nH]c1=O)N1CCc2ccccc21 (configuration not stated) | -2% | 0 | ? | 20 | 20µM* | -20%
CC(=O)NC(=S)NNC(=O)C(c1ccccc1)c1ccccc1 | 6.3µM* | 58 | 21µM* | -7 | 13µM* | -6%
CCCC[n+]1ccn(-c2nc3ccccc3nc2[N-]S(=O)(=O)c2ccc(Br)cc2)c1 | 14% | 13 | -9% | -6 | 23% | 7%
Cc1cccc(N2CCN(C(=O)c3ccc4c(c3)N(Cc3cccc(Cl)c3)C(=O)c3ccccc3S4(=O)=O)CC2)c1C | . | . | -6% | 1 | -7% | .
Cn1nnnc1SCCNCc1cc(Cl)ccc1OCc1ccccc1 | 43% | -9 | 23µM* | -7 | 26µM* | ?
C=CCn1c(O)c(N=NC(=S)Nc2cccc(C)c2)c2ccccc21 | 0.25µM* | -6 | 1.8µM* | -3 | 2.1µM* | 0.45µM*
COc1cc2c(cc1OC)C(c1ccc(OC)c(OC)c1OC)CC(=O)N2 (configuration not stated) | 11% | 24 | 2% | 0 | -3% | 4%
Cc1ccc(O)c(-c2n[nH]c3c2C(c2ccccc2F)N(Cc2ccco2)C3=O)c1 (configuration not stated) | . | . | 21µM* | 1 | ? | .
O=C(NC(=S)NCCC1=CCCCC1)c1ccc(Br)o1 | 4.5µM* | -7 | -26% | -7 | ? | ?
Cc1[nH]c2ccccc2c1/C=C/c1nc2ccccc2c(=O)n1CCO | ? | -84* | 4.6µM* | -3 | 6.5µM* | -12%
Nc1nc(Cl)nc(Nc2ccccc2)c1[N+](=O)[O-] | . | . | . | 6 | . | .
C=CCOc1cccc(/C=C(\C#N)c2nc3ccccc3[nH]2)c1 | . | . | . | 7 | . | .
